Records with an inconclusive call do not appear. Entries that show only a call come without a potency. Calls of active or inactive are those of the source. Calls come from the whole dose curve; as a rule, active = well fitted cell-killing curve with a large enough effect in the repeat runs; inconclusive = weak or mixed curves, or effect the other way; inactive = no such curve, though single readings can be large or run the other way.

A short description of this assay: qHTS assay to identify small molecule antagonists of the peroxisome proliferator-activated receptor gamma (PPARg) signaling pathway - cell viability counter screen (AID 743194). Note: nearly all actives have a fitted effect of over 55% in size. The following applies: PPARg-bla HEK293H viability, CellTiter-Glo luminescence, 17 h, co-treated with 50 nM rosiglitazone; series mostly up to 62.6 µM. The text has this: U.S. Tox21 Program National Center for Advancing Translational Sciences [NCATS] NIH Chemical Genomics Center [NCGC] U.S. Environmental Protection Agency [EPA] National Institutes of Environmental Health Sciences [NIEHS] National Toxicology Program [NTP] U.S. Food and Drug Administration [FDA] Tox21 Assay Overview: The peroxisome proliferator-activated receptors (PPARs) are lipid-activated transcription factors of the nuclear receptor superfamily with three distinct subtypes namely PPAR alpha, PPAR delta (also called PPAR beta) and PPAR gamma (PPARg). All these subtypes heterodimerize with Retinoid X receptor (RXR) and these heterodimers regulate transcription of various genes. PPAR-gamma receptor (glitazone receptor) is involved in the regulation of glucose and lipid metabolism. To identify the compounds that activate PPAR-gamma signaling, GeneBLAzer PPAR gamma UAS-bla HEK293H cell line (Invitrogen, Carlsbad, CA, USA) containing a beta-lactamase reporter gene under the control of an Upstream Activator Sequence (UAS) was used to screen the Tox21 compound library. The cytotoxicity of the Tox21 compound library against the PPARg-bla cell line was tested in parallel by measuring the cell viability using CellTiter-Glo assay in the same wells.
Tox21 Assay Protocol Summary: PPARg-bla cells were dispensed at 3000 cells/5uL/well in 1536-well black wall/clear bottom plates using a Multidrop Combi (Thermo Fisher Scientific, Waltham, MA) dispenser. After the assay plates were incubated at 37 C and 5% CO2 for 5 h, 23 nL of compounds dissolved in DMSO, positive controls or DMSO only was transferred to the assay plate by a Pintool station (Kalypsys, San Diego, CA), followed by addition of 1ul Rosiglitazone (50 nM, final concentration in the wells). The assay plates were incubated at 37 C for 17 h, and then 1 uL of LiveBLAzerTM B/G FRET substrate was added using a Bioraptr Flying Reagent Dispenser (FRD) workstation (Beckman Coulter, Indianapolis, IN, USA). The assay plates were incubated at room temperature for 1 h and fluorescence intensity was measured by an Envision plate reader (PerkinElmer, Shelton, CT). For cell viability readout that measures cytotoxicity, 4 ul/well of CellTiter-Glo reagent was added into the assay plates using a Flying Reagent Dispenser. After 30 min incubation at room temperature, the luminescence intensity in the plates was measured using a ViewLux plate reader (PerkinElmer).
A general note: In qHTS, concentration-response curves come from the screen itself.
Regarding `CC(=O)OC(C)C`, the Potency result was “inactive”. The value for `Cc1cccc(Nc2ccccc2C(=O)O)c1C` was “inactive”; that for `O=C(O)c1ccc(O)cc1` was “inactive”; that for `O=C(O)c1cc(=O)[nH]c(=O)[nH]1` was “inactive”.

As for `C=C[C@H]1CN2CC[C@H]1C[C@H]2[C@H](O)c1ccnc2ccc(OC)cc12`, the Potency result was “inactive”. The value for `OC[C@@H](O)[C@@H](O[C@@H]1O[C@H](CO)[C@H](O)[C@H](O)[C@H]1O)[C@H](O)[C@@H](O)CO` was “inactive”. As to `Cc1ccc(C)c(O)c1`, the Potency result is “inactive”. On to `COc1cc([C@H]2Oc3cc([C@H]4Oc5cc(O)cc(O)c5C(=O)[C@@H]4O)ccc3O[C@@H]2CO)ccc1O`, for which the Potency entry is “inactive”. The value for `CCCN1C=CN(C)C1` was “inactive”. The value for `C=C1C[C@H]2[C@@H]3C=C(C)C4=CC(=O)CC[C@]4(C)[C@H]3CC[C@]2(C)[C@@]1(OC(C)=O)C(C)=O` was “inactive”. The value for `c1ccc2cc3ccccc3cc2c1` was “inactive”; that for `CC(C)=CCO` was “inactive”. With `CC1(C)O[C@@H]2C[C@H]3[C@@H]4C[C@H](F)C5=CC(=O)C=C[C@]5(C)[C@@]4(F)[C@@H](O)C[C@]3(C)[C@]2(C(=O)CO)O1`, the Potency entry was “inactive”. The value for `CCO[Si](CCCNC(N)=O)(OCC)OCC` was “inactive”. `C=CCOC(=O)C(=C)C`: the Potency entry was “inactive”.

Regarding `CC1(C)C(C=C(Cl)Cl)C1C(=O)OCc1cccc(Oc2ccccc2)c1` (stereo not given), the Potency entry was “inactive”.

On to `Cc1ccc(C(C)(C)C)cc1`, for which the Potency entry is “inactive”. The value for `NC[C@H](O)c1ccc(O)c(O)c1` was “inactive”; that for `COC(=O)C(C)Oc1ccc(Oc2ncc(C(F)(F)F)cc2Cl)cc1` (stereo not given) was “inactive”; that for `COc1ccc(C(=O)c2ccccc2O)c(O)c1` was “inactive”. The value for `CC/C=C\C/C=C\C/C=C\CCCCCCCC(=O)O` was “inactive”. The value for `CCCOCCO` was “inactive”; that for `C[C@]12CC[C@@H]3c4ccc(O)cc4CC[C@H]3[C@@H]1CC[C@H]2O` was “inactive”. Turning to `Brc1nc2ccccc2s1`, the Potency entry is “inactive”.

As to `O=C(O)COCCN1CCN(C(c2ccccc2)c2ccc(Cl)cc2)CC1` (stereo not given), the Potency entry was “inactive”. The value for `CCCCCC=O` was “inactive”. The value for `IC(I)I` was “inactive”; that for `CC1(C)NC(=O)N(c2ccc([N+](=O)[O-])c(C(F)(F)F)c2)C1=O` was “inactive”. For the compound `CC[C@]12CCCN3CCc4c(n(c5ccccc45)[C@@](O)(C(=O)OC)C1)[C@@H]32`, the Potency result is “inactive”. The value for `COc1ccc2nc(N)sc2c1` was “inactive”; that for `Nc1ccc2c(c1)C(=O)c1ccccc1C2=O` was “inactive”; that for `c1ccc2ncccc2c1` was “inactive”. The value for `Clc1ccc(Sc2cc(Cl)c(Cl)cc2Cl)cc1` was “inactive”; that for `O=C(CCCN1CCC(O)(c2ccc(Cl)cc2)CC1)c1ccc(F)cc1` was “inactive”. The value for `Cc1ccc(/C(=C\CN2CCCC2)c2ccccn2)cc1` was “inactive”; that for `CCOC(=O)C(C)Oc1ccc(Oc2cnc3cc(Cl)ccc3n2)cc1` (stereo not given) was “inactive”; that for `Oc1c(Cl)ccc(Cl)c1Cl` was “inactive”.

Regarding `CN(C)C`, the Potency entry was “inactive”. Take `Nc1cc([N+](=O)[O-])ccc1C(=O)O`: the Potency entry is “inactive”. The value for `CC1(C)OC(=O)NC1=O` was “inactive”.

The values are drawn from PubChem BioAssay (Tox21).
